Assay results: ChEMBL document CHEMBL1961873, “Compounds: GSK PKIS; Assays: Nanosyn kinase panel” (2012)

Tests used:
[1] = tested on: Proto-oncogene tyrosine-protein kinase receptor Ret (Homo sapiens), P07949 [Y791F]; settings: at 1 µM
[2] = target: Macrophage-stimulating protein receptor (Homo sapiens) (UniProt Q04912); settings: at 0.1 µM
[3] = target: Macrophage-stimulating protein receptor (Homo sapiens) (UniProt Q04912); settings: at 1 µM
[4] = target: Proto-oncogene tyrosine-protein kinase ROS (Homo sapiens) (UniProt P08922); settings: at 0.1 µM
[5] = target: Proto-oncogene tyrosine-protein kinase ROS (Homo sapiens) (UniProt P08922); settings: at 1 µM
[6] = target: Proto-oncogene tyrosine-protein kinase Src (Homo sapiens) (UniProt P12931); settings: at 0.1 µM
[7] = target: Proto-oncogene tyrosine-protein kinase Src (Homo sapiens) (UniProt P12931); settings: at 1 µM
[8] = target: Tyrosine-protein kinase Srms (Homo sapiens) (UniProt Q9H3Y6); settings: at 0.1 µM
[9] = target: Tyrosine-protein kinase Srms (Homo sapiens) (UniProt Q9H3Y6); settings: at 1 µM
[10] = target: Tyrosine-protein kinase SYK (Homo sapiens) (UniProt P43405); settings: at 0.1 µM
[11] = target: Tyrosine-protein kinase SYK (Homo sapiens) (UniProt P43405); settings: at 1 µM
[12] = target: T1, Tyrosine-protein kinase Tec (Homo sapiens) (UniProt P42680); settings: at 0.1 µM
T1 sequence (whole entry): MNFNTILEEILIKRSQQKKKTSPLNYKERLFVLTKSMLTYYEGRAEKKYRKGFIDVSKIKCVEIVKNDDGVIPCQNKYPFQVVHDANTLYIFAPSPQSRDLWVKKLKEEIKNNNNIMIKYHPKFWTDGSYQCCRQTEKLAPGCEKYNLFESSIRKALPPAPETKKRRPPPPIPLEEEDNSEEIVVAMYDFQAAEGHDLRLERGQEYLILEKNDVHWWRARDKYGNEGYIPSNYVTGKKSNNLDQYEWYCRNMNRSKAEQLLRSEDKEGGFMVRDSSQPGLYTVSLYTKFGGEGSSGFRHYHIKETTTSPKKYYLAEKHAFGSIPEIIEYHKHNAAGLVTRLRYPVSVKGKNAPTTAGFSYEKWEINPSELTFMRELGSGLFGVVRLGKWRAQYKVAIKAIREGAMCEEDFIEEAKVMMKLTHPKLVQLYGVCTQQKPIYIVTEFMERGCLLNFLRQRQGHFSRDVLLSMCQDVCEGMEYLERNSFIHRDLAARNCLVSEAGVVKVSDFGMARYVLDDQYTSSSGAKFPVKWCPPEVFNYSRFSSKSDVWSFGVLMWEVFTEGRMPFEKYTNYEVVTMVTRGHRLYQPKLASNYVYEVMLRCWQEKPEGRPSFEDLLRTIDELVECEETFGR

[13] = target: T1, Tyrosine-protein kinase Tec (Homo sapiens); settings: at 1 µM
[14] = target: Angiopoietin-1 receptor (Homo sapiens) (UniProt Q02763); settings: at 0.1 µM
[15] = target: Angiopoietin-1 receptor (Homo sapiens) (UniProt Q02763); settings: at 1 µM
[16] = target: T2, Non-receptor tyrosine-protein kinase TNK1 (Homo sapiens) (UniProt Q13470); settings: at 0.1 µM
T2 sequence (whole entry): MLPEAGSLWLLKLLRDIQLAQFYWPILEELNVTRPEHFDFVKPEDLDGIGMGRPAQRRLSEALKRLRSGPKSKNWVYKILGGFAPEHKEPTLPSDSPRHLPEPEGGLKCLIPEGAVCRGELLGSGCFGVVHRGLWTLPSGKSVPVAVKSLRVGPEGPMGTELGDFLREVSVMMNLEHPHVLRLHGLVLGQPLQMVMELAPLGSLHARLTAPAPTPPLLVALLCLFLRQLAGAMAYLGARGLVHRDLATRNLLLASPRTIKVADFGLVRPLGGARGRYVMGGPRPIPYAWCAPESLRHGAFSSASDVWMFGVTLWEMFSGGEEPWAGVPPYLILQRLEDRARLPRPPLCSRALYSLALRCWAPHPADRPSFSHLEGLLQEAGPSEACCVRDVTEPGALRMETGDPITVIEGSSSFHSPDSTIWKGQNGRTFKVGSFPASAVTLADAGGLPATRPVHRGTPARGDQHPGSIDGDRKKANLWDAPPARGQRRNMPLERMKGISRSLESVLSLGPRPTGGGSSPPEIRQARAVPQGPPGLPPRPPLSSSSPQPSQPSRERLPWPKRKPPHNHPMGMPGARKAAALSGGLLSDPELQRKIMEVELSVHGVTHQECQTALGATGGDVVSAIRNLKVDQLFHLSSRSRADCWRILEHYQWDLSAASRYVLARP

[17] = target: T2, Non-receptor tyrosine-protein kinase TNK1 (Homo sapiens); settings: at 1 µM
[18] = target: Activated CDC42 kinase 1 (Homo sapiens) (UniProt Q07912); settings: at 0.1 µM
[19] = target: Activated CDC42 kinase 1 (Homo sapiens) (UniProt Q07912); settings: at 1 µM
[20] = target: High affinity nerve growth factor receptor (Homo sapiens) (UniProt P04629); settings: at 0.1 µM;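 further: each value is a mean of replicate percent inhibition readings against TRKA kinase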

Activated CDC42 kinase 1 (Homo sapiens), sequence (Q07912 whole entry, looked up): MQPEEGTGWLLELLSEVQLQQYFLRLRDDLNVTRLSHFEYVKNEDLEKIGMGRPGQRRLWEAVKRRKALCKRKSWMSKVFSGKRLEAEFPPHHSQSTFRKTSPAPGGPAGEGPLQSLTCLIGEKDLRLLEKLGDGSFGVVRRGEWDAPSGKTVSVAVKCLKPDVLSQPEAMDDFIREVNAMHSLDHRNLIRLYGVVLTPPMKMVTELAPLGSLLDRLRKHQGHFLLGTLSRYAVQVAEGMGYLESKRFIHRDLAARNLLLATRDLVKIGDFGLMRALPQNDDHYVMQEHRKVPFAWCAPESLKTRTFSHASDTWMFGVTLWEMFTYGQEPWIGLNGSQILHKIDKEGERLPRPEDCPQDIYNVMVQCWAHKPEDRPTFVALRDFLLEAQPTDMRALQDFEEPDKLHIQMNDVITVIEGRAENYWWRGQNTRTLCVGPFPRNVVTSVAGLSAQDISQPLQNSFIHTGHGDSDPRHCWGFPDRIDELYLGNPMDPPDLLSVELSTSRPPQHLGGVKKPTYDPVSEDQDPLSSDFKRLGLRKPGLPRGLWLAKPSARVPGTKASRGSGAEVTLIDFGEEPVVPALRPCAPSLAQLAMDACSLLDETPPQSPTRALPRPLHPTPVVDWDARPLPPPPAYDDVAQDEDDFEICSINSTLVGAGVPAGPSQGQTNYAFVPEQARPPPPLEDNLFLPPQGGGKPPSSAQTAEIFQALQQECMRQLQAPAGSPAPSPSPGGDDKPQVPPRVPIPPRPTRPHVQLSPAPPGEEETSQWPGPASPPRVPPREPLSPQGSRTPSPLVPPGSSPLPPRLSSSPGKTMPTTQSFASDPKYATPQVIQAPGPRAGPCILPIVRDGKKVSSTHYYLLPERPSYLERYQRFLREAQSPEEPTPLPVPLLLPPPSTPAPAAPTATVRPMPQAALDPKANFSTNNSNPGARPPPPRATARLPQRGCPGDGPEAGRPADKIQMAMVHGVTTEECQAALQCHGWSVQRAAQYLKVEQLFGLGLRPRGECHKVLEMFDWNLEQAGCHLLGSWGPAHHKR
Macrophage-stimulating protein receptor (Homo sapiens), sequence (Q04912 25-304 limits assumed): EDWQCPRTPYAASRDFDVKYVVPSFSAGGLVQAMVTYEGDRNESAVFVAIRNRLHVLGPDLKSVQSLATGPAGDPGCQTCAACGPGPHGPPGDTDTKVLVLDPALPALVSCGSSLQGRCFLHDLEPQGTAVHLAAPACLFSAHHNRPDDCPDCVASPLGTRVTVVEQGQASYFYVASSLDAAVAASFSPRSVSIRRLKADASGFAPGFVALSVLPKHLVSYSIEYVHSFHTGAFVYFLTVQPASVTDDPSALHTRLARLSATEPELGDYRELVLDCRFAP
Macrophage-stimulating protein receptor (Homo sapiens), sequence (Q04912 310-1400 limits assumed): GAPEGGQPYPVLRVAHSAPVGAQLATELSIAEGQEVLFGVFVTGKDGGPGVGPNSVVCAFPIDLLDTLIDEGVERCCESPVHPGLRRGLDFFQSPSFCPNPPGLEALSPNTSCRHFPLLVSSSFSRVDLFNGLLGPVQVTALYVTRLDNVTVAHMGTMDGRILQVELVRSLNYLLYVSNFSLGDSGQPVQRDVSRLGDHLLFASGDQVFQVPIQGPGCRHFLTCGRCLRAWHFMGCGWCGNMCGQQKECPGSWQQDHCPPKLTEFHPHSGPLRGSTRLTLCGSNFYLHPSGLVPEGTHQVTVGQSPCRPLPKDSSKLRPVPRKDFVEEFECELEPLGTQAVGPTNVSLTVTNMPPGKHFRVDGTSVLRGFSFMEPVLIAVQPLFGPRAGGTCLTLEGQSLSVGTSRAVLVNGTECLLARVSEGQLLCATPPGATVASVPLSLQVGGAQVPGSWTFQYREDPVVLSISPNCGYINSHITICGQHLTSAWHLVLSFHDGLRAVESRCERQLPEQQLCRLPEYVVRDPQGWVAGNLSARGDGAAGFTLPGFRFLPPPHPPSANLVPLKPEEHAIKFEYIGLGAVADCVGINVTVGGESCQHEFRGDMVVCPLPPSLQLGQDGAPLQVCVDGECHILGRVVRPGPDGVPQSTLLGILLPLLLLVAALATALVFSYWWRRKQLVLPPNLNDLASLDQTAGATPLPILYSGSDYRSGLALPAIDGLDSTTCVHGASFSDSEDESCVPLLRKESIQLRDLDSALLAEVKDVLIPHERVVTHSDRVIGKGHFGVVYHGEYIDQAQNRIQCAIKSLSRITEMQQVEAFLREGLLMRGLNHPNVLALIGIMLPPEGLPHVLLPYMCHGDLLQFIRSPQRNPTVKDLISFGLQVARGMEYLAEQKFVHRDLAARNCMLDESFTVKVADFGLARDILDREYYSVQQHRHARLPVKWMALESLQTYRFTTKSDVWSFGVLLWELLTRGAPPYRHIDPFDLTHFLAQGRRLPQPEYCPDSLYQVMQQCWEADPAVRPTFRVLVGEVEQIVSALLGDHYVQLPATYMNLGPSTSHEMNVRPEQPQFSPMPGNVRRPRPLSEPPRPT
Proto-oncogene tyrosine-protein kinase Src (Homo sapiens), sequence (P12931 2-536 limits assumed): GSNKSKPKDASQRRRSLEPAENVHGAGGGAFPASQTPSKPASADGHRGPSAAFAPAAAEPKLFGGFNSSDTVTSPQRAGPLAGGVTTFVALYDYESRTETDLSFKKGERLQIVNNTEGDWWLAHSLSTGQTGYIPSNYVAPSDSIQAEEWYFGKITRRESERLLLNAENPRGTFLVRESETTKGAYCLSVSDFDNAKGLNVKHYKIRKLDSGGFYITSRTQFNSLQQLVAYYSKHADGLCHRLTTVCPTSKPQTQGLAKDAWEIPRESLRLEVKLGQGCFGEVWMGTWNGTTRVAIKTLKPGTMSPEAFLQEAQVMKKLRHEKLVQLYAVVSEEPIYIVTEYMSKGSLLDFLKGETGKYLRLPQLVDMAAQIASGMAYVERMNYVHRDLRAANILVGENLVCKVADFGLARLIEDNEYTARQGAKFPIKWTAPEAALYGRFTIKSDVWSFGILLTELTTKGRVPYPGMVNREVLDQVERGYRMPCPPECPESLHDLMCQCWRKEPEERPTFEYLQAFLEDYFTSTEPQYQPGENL
Tyrosine-protein kinase Srms (Homo sapiens), sequence (Q9H3Y6 whole entry): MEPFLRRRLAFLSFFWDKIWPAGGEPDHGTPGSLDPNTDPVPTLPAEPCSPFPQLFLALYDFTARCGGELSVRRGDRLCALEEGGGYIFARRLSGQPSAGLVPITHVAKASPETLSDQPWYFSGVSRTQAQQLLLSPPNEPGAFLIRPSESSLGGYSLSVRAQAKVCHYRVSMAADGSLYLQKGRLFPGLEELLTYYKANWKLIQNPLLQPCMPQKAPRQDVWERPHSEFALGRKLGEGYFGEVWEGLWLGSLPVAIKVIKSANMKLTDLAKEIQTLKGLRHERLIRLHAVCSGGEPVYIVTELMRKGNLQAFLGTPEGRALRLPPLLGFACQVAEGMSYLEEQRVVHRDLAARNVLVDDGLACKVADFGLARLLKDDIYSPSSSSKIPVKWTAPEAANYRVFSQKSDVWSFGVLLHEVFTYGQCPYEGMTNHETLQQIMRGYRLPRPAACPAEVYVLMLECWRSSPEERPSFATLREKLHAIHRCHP
Proto-oncogene tyrosine-protein kinase receptor Ret (Homo sapiens), P07949 [Y791F], sequence (P07949 whole entry Y791F): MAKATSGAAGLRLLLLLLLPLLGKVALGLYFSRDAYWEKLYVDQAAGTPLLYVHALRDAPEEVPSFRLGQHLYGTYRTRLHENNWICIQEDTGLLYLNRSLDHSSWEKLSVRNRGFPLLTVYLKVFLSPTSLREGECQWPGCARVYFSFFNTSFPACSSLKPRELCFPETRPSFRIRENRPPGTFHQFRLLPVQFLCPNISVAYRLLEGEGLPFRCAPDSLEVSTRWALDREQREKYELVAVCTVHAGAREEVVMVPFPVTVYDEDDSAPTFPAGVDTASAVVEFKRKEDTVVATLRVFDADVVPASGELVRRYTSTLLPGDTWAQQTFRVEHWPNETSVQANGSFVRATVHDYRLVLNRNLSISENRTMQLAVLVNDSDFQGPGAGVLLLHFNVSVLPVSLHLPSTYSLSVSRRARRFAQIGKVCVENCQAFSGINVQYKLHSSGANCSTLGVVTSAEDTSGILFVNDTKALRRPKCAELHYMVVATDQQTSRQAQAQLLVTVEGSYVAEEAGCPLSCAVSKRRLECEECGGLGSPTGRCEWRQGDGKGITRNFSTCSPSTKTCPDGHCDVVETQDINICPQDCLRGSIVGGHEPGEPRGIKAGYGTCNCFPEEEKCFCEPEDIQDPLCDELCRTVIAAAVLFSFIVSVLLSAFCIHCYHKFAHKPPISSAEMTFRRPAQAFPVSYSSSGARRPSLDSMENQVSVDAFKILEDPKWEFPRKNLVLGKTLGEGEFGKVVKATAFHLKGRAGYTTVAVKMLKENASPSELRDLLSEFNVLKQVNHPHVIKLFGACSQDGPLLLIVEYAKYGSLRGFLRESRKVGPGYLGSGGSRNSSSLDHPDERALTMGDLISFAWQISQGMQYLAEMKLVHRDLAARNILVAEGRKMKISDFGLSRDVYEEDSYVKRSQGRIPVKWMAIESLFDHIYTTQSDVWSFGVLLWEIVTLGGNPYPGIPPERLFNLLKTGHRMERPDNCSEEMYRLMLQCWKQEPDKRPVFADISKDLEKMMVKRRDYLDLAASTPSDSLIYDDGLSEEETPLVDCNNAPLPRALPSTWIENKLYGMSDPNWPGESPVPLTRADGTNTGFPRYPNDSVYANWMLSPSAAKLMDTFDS

SMILES | inhibition [1] [%] | inhibition [2] [%] | inhibition [3] [%] | inhibition [4] [%] | inhibition [5] [%] | inhibition [6] [%] | inhibition [7] [%] | inhibition [8] [%] | inhibition [9] [%] | inhibition [10] [%] | inhibition [11] [%] | inhibition [12] [%] | inhibition [13] [%] | inhibition [14] [%] | inhibition [15] [%] | inhibition [16] [%] | inhibition [17] [%] | inhibition [18] [%] | inhibition [19] [%] | inhibition [20] [%]
COc1cccc(-n2ncc3c(N/N=C/c4cccc(F)c4)ncnc32)c1 | 19.5 | 7.02 | 24.4 | 3.12 | 10.6 | 0.4 | 57.2 | -0.72 | 2.55 | 9.4 | -0.87 | -1.33 | 2.09 | 1.49 | 9 | 2.13 | 2.44 | 0.24 | 0.25 | 3.27
CCn1c(-c2nonc2N)nc2cncc(C(=O)N3CCNCC3)c21 | 5.78 | 3.02 | 4.33 | 7.86 | 7.97 | 14.1 | 16.4 | -3.72 | -2.89 | -1.71 | 3.25 | 7.87 | 7.17 | 6.61 | 5.14 | 3.89 | 5.69 | 1.51 | 1.52 | 1.71
COc1cc2c(cc1Nc1nc(N3CCc4ccccc43)c3cc[nH]c3n1)N(C(=O)CN(C)C)CC2 | 8.94 | -4.18 | 4.66 | 70.2 | 79.2 | 1.56 | 8.12 | 0.05 | -1.29 | 0.91 | -0.01 | 2.67 | 7.6 | -0.77 | 1.37 | 1.17 | 12 | 0.63 | 1.93 | 0.79
CC(C)=Cc1cccc2c1/C(=N/Nc1ccc(S(N)(=O)=O)cc1)C(=O)N2 | 50.3 | 2.03 | 4.1 | -0.28 | 20 | 10.8 | 46.4 | 3.21 | 4.02 | 2.78 | -2.03 | 2.44 | 10.1 | 0.37 | 3.74 | 9.88 | 65.6 | 0.01 | 2.76 | 6.87
CCn1c(-c2nonc2N)nc2cncc(C(=O)N3CC[C@H](N)C3)c21 | 13.9 | 2.92 | 6.19 | 7.46 | 6.07 | -1.35 | 7.23 | 0.37 | -0.65 | -5.72 | 1.83 | 4.37 | 3.68 | 11.3 | 11.4 | 2.94 | 2.95 | 1.08 | 1.01 | 0.41
CS(=O)(=O)CCN(CC#N)Cc1ccc(-c2ccc3ncnc(Nc4ccc(OCc5cccc(F)c5)c(Cl)c4)c3c2)o1 | 3.1 | 0.07 | 0.14 | 6.53 | 4.3 | 3.38 | 4.01 | 1.13 | -1.83 | 1.85 | 1.94 | -2.12 | -1.96 | 2.27 | 1.84 | 2.76 | 23.2 | -0.59 | 0.01 | 2.64
